We go through 11 compounds from PubChem BioAssay (EPA / NIEHS).

The nature of assay [1]: CEETOX_H295R_OHPREG: CeeTox H295R High-throughput Steroidogenesis Assay for OH-Pregnenolone (OHPREG) (AID 2283434). The conditions noted are these: actives raise or lower the signal. An outline of the steps: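 Human adrenal H295R cells were prestimulated 48 h with 10 uM forskolin, then exposed 48 h to chemical in 0.1% DMSO. Medium 17alpha-hydroxypregnenolone was quantified by HPLC-MS/MS after MTBE extraction; bidirectional fitting versus DMSO baseline.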

The nature of assay [2]: CEETOX_H295R_OHPROG: CeeTox H295R High-throughput Steroidogenesis Assay for OH-Progesterone (OHPROG) (AID 2283435). The following applies: actives raise or lower the signal. An outline of the steps: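 H295R adrenal cells prestimulated 48 h with 10 uM forskolin, then exposed 48 h to chemical (0.1% DMSO final). 17alpha-hydroxyprogesterone in medium quantified by HPLC-MS/MS; bidirectional fit versus DMSO, with MTT viability measured in the same wells.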

A short description of assay [3]: CEETOX_H295R_PROG: CeeTox H295R High-throughput Steroidogenesis Assay for Progesterone (PROG) (AID 2283442).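 On AC50: human H295R adrenal cells primed with 10 µM forskolin before dosing.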 The conditions noted are these: actives raise or lower the signal. An outline of the steps: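 Progesterone read-out: HPLC-MS/MS on MTBE extracts of conditioned medium after 48 h chemical exposure of forskolin-primed (10 uM, 48 h) H295R cells. Gain or loss of signal was fitted relative to DMSO baseline.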

For assay [4], the target named is human Thyroid Receptor Alpha (TRa), THRA (gene 7067) (UniProt P10827). In words: NVS_NR_hTRa_Antagonist: NovaScreen (NVS) Nuclear Receptor Binding Assay for human Thyroid Receptor Alpha Antagonism (TRa) (AID 2283362; active means hit-call score of the fitted dose curve at least 0.9, where 1 is the maximum;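 further: activity is loss of signal relative to DMSO baseline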). Summed up:
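AlphaLISA chemiluminescent immunoassay readout, taken 1 h post-dosing in a cell-free system with extracted protein. Activity was scored as signal loss against DMSO negative control, from duplicate single-concentration (25 uM) testing followed by concentration-response follow-up.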

The target in assay [5] is Estrogen receptor (Homo sapiens) (UniProt P03372). In words: OT_ER_ERaERa_1440: Odyssey Thera (OT) 24-hour HEK293T Protein-Complementation Assay for Estrogen Receptor-alpha/-alpha Homodimer (AID 2283349; active means hit-call score of the fitted dose curve at least 0.9, where 1 is the maximum;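 further: hits raise fluorescence above DMSO for agonists and antagonists alike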). An outline of the steps: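 Readout is the rise in mean fluorescence from reporter fragment complementation when ERα LBD (aa 310-547) units dimerize in HEK293T cells. Measured 24 h after dosing and analysed as increase over DMSO control.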

Assay [6] has the same target. Briefly: OT_ER_ERaERa_0480: Odyssey Thera (OT) 8-hour HEK293T Protein-Complementation Assay for Estrogen Receptor-alpha/-alpha Homodimer (AID 2283351; active means hit-call score of the fitted dose curve at least 0.9, where 1 is the maximum;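 further: rise in fluorescence from reassembled reporter fragments on ERα LBD homodimer in nucleus or whole cell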). Summed up:
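The readout is complementation of fragments fused to the human ER alpha ligand-binding domain (aa 310-547), stably expressed in HEK293T cells. After 8 h of exposure, the increase in nuclear/cytoplasmic fluorescence was measured by laser scanning cytometry and fitted relative to DMSO.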

Assay [7] has the same target. In words: OT_ERa_GFPERaERE_0480: Odyssey Thera (OT) 8-hour HeLa Transcription Induction Assay for Estrogen Receptor (AID 2283381). Summed up: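 HeLa cells expressing GFP reporter under estrogen response element, imaged 8 h after dosing. GFP induction quantified by high-content fluorescence microscopy image analysis; gain of signal fitted versus DMSO.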
For assay [8] the target is unchanged. Briefly: OT_ERa_GFPERaERE_0120: Odyssey Thera (OT) 2-hour HeLa Transcription Induction Assay for Estrogen Receptor (AID 2283382; active means hit-call score of the fitted dose curve at least 0.9, where 1 is the maximum). Summed up: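 HeLa cells were dosed for 2 h, then GFP reporter induction was quantified by fluorescence microscopy with high-content image analysis. Gain of signal fitted against DMSO baseline.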
Assay [9] is described as follows: CCTE_Shafer_MEA_dev_firing_rate_mean: CCTE's Neural Network Formation Assay for Mean Firing Rate, Shafer Lab (AID 2284031). Summed up:
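Primary rat cortical neurons on 48-well MEA plates, exposed from plating day 0 with dosing renewed on DIV 5 and 9. Mean well firing rate over active electrodes, recorded days 5, 7, 9, 12, summarised as trapezoidal AUC.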

Assay [10] in a line: CCTE_Shafer_MEA_dev_active_electrodes_number: CCTE's Neural Network Formation Assay for Number of Active Electrodes, Shafer Lab (AID 2284040; active means hit-call score of the fitted dose curve at least 0.9, where 1 is the maximum). An outline of the steps: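 Primary rat cortical neurons on 16-electrode MEA wells, exposed from day 0 through day 12 with compound renewed at DIV 5 and 9 feeds. Active electrodes (mean firing ≥5 spikes/min) counted at DIV 5, 7, 9, 12; trapezoidal AUC across days, loss-of-signal versus DMSO.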

Assay [11] in a line: CCTE_Shafer_MEA_dev_burst_rate: CCTE's Neural Network Formation Assay for Burst Rate, Shafer Lab (AID 2284042). An outline of the steps:
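Rat primary cortical cultures on PEI/laminin MEA; compound from plating, re-dosed at DIV 5, 9 media change. Single-electrode bursts/recording length, well mean of active electrodes; AUC over DIV 5–12 recordings; loss-of-signal vs DMSO.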

Assay [12] in a line: CCTE_Shafer_MEA_dev_per_burst_interspike_interval: CCTE's Neural Network Formation Assay for Burst Interspike Interval, Shafer Lab (AID 2284044). Summed up:
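Readout is the average time between spikes inside single-electrode bursts, taken as a well mean across bursting electrodes. Cortical neurons from rat developed networks on MEA plates under continuous 12-day exposure; recordings on days 5, 7, 9 and 12 were integrated by trapezoidal AUC.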

Assay [13] can be described thus: CCTE_Shafer_MEA_dev_burst_duration_mean: CCTE's Neural Network Formation Assay for Mean Burst Duration, Shafer Lab (AID 2284045).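 On AC50: curve fitted for loss meaning shorter burst duration than DMSO.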 Summed up:
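Primary rat cortical neurons on PEI-coated 16-electrode MEA wells, exposed from plating through day 12 with compound renewed at DIV 5 and 9; spontaneous activity recorded days 5, 7, 9, 12. Well-mean burst duration collapsed as trapezoidal AUC, fitted for loss versus DMSO.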

A short description of assay [14]: CCTE_Shafer_MEA_dev_inter_network_spike_interval_mean: CCTE's Neural Network Formation Assay for Mean Inter-network Spike Interval, Shafer Lab (AID 2284047). An outline of the steps: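 Primary rat cortical neurons on PEI-coated 48-well MEAs (16 electrodes/well) were exposed from plating day 0 to DIV 12, with dosing renewed at DIV 5 and 9. Recordings at DIV 5, 7, 9, 12 were collapsed by trapezoidal AUC, loss-of-signal fit vs DMSO.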

A short description of assay [15]: CCTE_Shafer_MEA_dev_network_spike_number: CCTE's Neural Network Formation Assay for Number of Network Spikes, Shafer Lab (AID 2284048). An outline of the steps: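 Primary rat cortical neurons were seeded at 1.5 x 10^5 cells/well on PEI-coated 16-electrode MEA wells with laminin, exposed from plating day 0, compound renewed at DIV 5 and 9. Network spikes were recorded on days 5, 7, 9, 12 and summarized as trapezoidal AUC versus DMSO.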

The nature of assay [16]: CCTE_Shafer_MEA_dev_network_spike_peak: CCTE's Neural Network Formation Assay for Mean Number of Electrodes in Network Spike, Shafer Lab (AID 2284049). An outline of the steps:
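Continuous 12-day exposure of rat cortical cultures, starting at plating, on MEA plates. Endpoint: electrodes participating in network-spike peaks, AUC across DIV 5–12, DMSO as negative control.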

A short description of assay [17]: CCTE_Shafer_MEA_dev_spike_duration_mean: CCTE's Neural Network Formation Assay for Mean Spike Duration, Shafer Lab (AID 2284051).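 Further: mean network spike duration pooled as area under curve over DIV 5 to 12 recordings.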 An outline of the steps: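 Rat cortical primary cultures, 48-well MEA (16 electrodes/well); compound from plating, renewed DIV 5, 9. Network spike duration (AxIS adaptive detector) recorded DIV 5/7/9/12, combined as trapezoidal AUC; loss direction vs DMSO.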

Assay [18] is described as follows: CCTE_Shafer_MEA_dev_network_spike_duration_std: CCTE's Neural Network Formation Assay for Standard Deviation of Network Spike Duration, Shafer Lab (AID 2284052).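 Further: area under curve of spike duration SD across recording days 5 to 12; hits are decreases in network spike duration SD versus DMSO vehicle.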 Summed up:
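Rat cortical cultures, 1.5 x 10^5 cells/well, exposed continuously from plating to DIV 12 with media/compound renewal at DIV 5, 9. Spontaneous activity recorded DIV 5/7/9/12, AxIS adaptive spike detector; AUC across days; negative direction vs DMSO.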

Assay [19] can be described thus: CCTE_Shafer_MEA_dev_per_network_spike_spike_number_mean: CCTE's Neural Network Formation Assay for Mean Number of Spikes in a Network Spike, Shafer Lab (AID 2284053). An outline of the steps:
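Rat cortical primary cultures on 48-well MEA; compound from day 0, re-dosed with full media change DIV 5, 9. Recorded DIV 5, 7, 9, 12; spikes in 0.05 s window at network-spike peak ÷ total network spikes; AUC; loss vs DMSO.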

A short description of assay [20]: CCTE_Shafer_MEA_dev_per_network_spike_spike_percent: CCTE's Neural Network Formation Assay for Percent of Spikes in a Network Spike, Shafer Lab (AID 2284054). An outline of the steps: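 Primary rat cortical neurons on 16-electrode MEA wells (PEI-coated, laminin at plating), exposed from day 0 with renewal at DIV 5 and 9; spikes within 0.05 s of network-spike peaks over total spikes, AUC across days 5, 7, 9, 12.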

Records with an inconclusive call do not appear. Calls of active or inactive are those of the source. How the source made its calls, unless noted: active means hit-call score of the fitted dose curve at least 0.9, where 1 is the maximum; inactive means score below 0.9.

Chain of Estrogen receptor (Homo sapiens) (P03372 whole entry, looked up, the tested form may be a part): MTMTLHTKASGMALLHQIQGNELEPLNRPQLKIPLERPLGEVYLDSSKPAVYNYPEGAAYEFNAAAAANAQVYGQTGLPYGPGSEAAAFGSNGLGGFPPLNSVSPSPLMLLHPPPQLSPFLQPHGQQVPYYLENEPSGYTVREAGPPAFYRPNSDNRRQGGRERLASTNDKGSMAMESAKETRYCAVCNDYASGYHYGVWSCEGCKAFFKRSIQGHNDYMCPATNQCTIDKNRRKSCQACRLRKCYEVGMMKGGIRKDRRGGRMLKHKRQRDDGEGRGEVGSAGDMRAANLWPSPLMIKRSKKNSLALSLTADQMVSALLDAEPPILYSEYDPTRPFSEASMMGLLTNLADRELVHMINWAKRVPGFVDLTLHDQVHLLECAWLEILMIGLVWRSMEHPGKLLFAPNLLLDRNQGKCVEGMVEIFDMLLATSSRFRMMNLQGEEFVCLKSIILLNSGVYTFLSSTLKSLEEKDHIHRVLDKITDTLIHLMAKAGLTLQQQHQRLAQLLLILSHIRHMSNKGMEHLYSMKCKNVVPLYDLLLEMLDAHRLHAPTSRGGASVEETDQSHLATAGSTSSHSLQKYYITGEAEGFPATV
Chain of human Thyroid Receptor Alpha (TRa), THRA (gene 7067) (P10827 whole entry, looked up): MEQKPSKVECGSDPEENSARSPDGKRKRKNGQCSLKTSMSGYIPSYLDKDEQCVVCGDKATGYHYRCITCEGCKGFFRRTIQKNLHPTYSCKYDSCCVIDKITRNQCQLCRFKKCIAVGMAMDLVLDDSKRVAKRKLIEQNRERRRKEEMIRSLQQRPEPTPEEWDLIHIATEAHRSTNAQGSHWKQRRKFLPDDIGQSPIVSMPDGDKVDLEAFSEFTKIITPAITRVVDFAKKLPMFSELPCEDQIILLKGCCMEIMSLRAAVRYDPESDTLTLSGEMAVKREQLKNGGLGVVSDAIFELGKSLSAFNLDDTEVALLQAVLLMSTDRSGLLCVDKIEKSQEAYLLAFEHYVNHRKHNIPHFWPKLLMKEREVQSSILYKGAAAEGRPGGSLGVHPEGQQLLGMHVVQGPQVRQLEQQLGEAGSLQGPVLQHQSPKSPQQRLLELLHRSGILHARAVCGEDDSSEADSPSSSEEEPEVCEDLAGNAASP

For the compound `CCCCOC(=O)COc1ccc(Cl)cc1Cl`, the compound was classed as inactive in [1] and in [3]. Moreover, the AC50 in assay [2] is 74.6 µM (active).
In the case of `CC1=NN(c2cc(Cl)c(S(=O)(=O)O)cc2Cl)C(=O)C1N=Nc1ccc(S(=O)(=O)O)cc1` (stereo not given), the compound was called inactive in assay [4].
`C=C1CC[C@H]2C[C@@H]1C2(C)C`: the compound was called inactive in assay [5], in assay [6], in assay [4], in [7] and in assay [8].
As to `CC1(C)S[C@@H]2[C@H](NC(=O)[C@H](N)c3ccccc3)C(=O)N2[C@H]1C(=O)O`, the compound was called inactive in [9], in [10], in assay [11], in assay [12], in assay [14] and in [15]. Also, the call in assay [16], in assay [17], in [18], in assay [19] and in [20] was inactive. In addition, the concentration at half-maximal activity (AC50) in assay [13] is 22.6 µM (active).
On to `Cc1cc(C)c(S(=O)(=O)O)cc1N=Nc1cc(S(=O)(=O)O)c2ccccc2c1O`, for which the concentration at half-maximal activity (AC50) in assay [4] is 29.5 µM (active).
Turning to `CN(C)CCC(c1ccc(Cl)cc1)c1ccccn1` (stereo not given), the result in assay [9], in [10], in assay [11], in [12], in [13] and in [14] was inactive. Also, the compound was called inactive in assay [15], in assay [16], in [17], in assay [18], in [19] and in [20].
`NC(N)=Nc1nc(CSCCC(N)=NS(N)(=O)=O)cs1`: the compound was called inactive in assay [9], in assay [10], in assay [11], in assay [12], in assay [13] and in [14]. Also, the compound was classed as inactive in assay [15], in assay [16], in assay [17], in assay [18], in assay [19] and in assay [20].
As to `Cc1cc(O)cc(C)c1Cl`, the compound was classed as inactive in assay [1] and in assay [3]. Also, the half-maximal activity concentration (AC50) in assay [2] is 13.8 µM (active).
For the compound `c1ccc(CNc2ncnc3nc[nH]c23)cc1`, the compound was classed as inactive in assay [1] and in assay [2]. In addition, in assay [3], the AC50 was 21.9 µM (active).
With `CCCCCCC1CCC(=O)O1` (stereo not given), the compound was classed as inactive in [5], in assay [6], in assay [7] and in assay [8].
`O=C(O)c1ccccc1C(=O)O`: the compound was classed as inactive in assay [5], in [6], in [7] and in assay [8].
